Results on 6 molecules are retold here after PubChem BioAssay.

For orientation: inhibition means the change of the read-out against control, counted positive when it falls. One may read the viability as a per cent measure of how many cells are alive, often set against a control.

Assay [1] addresses 6-phosphogluconate dehydrogenase, decarboxylating (Homo sapiens) (UniProt P52209). The assay is described as follows: inhibition of human phosphogluconate dehydrogenase – biochemical, recombinant enzyme, NADPH absorbance, primary screen (AID 1159550;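 active = at least 20% inhibition of 6-phosphogluconate dehydrogenase activity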). The note with it: recombinant 6PGD, NADPH absorbance 341 nm; at 10 µM; stronger effect = higher value.
Assay [2] in a line: EMT-state selective cytotoxicity in co-culture – imaging, PC-3E GFP, TEM4-18 mCherry, primary screen (AID 1345086;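 active = compounds killing one labelled cell type while sparing the other, by normalised counts and ratio limits, not self-fluorescent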;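 as to all read-outs here: cells exposed to compound for 72 h before imaging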;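 as to red/green cell ratio (normalised): normalised mesenchymal count divided by normalised epithelial count so high means epithelial killing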). To be noted: PC-3E GFP / TEM4-18 mCherry co-culture, imaging cell counts, at 1 µM; for red/green cell ratio (normalised): actives lie on both sides, counts scaled to control wells, 1 = unselective.
A short description of assay [3]: P. berghei load reduction in hepatocytes – cell-based, HepG2, luciferase luminescence, HepG2 viability, primary screen (AID 624349; in the data active = parasite load remaining mostly below about 12%, no sharp cut-off; inactive = mostly above about 10%;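 also: 100% = mean of DMSO negative control wells on the same plate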). The note with it: P. berghei liver stage in HepG2, luciferase luminescence, concentration not given here; parasite load remaining: stronger effect = lower value; viability: measured here: HepG2 viability without parasites.
Assay [4] in a line: viability loss with induced miR-34 in A549 – imaging, A549 dox-inducible miR-34, nuclei and caspase counts, primary screen (AID 1347080). To be noted: A549 miR-34 inducible, Hoechst nuclei count, 48 h.
A short description of assay [5]: MELAS cybrid and Rieske KO viability enhancers – cell-based, MELAS cybrids, Rieske KO mouse fibroblasts, CellTiter-Glo, primary screen (AID 1508586;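 active = mean z-score across replicates of 1.96 or higher in either the MELAS or the Rieske mutant cell line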;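 also: z relative to plate mean and SD of compound and empty wells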). The note with it: low glucose. For orientation: In ATP-based viability assays light output follows the ATP content of the culture.
Assay [6] has as its target Mitogen-activated protein kinase 7 (Homo sapiens) (UniProt Q13164). Nature of the assay: Gal4-ERK5 driven luciferase induction – cell-based, HTS, primary screen (AID 1508626;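 active = luciferase signal above three times the same-plate solvent-only control wells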;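 also: luciferase driven by Gal4-ERK5 fusion binding five Gal4 sites before minimal TATA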). The note with it: HeLa Gal4-ERK5 transactivation, 18 h, at 5 µM, stronger effect = higher value.
Assay [7] in a line: galactose survival enhancers in mitochondrial complex I cybrids – cell-based, galactose medium, ATP luminescence, primary screen (AID 1645843;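 active = z-score of at least 1.8 in each of two replicates, scored against plate mean and spread of sample wells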;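 also: positive z means more ATP and so rescue of galactose-driven cybrid death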). To be noted: complex I mutant cybrid cells, 72 h, stronger effect = higher value.
Assay [8] in a line: blockers of polyQ-driven CASP3 activation – cell-based (AID 1583). The note with it: polyglutamine-induced caspase-3 activation, cell assay; stronger effect = higher value;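 tested at 10 µM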.
Assay [9] can be described thus: yeast 75Q aggregation reduction – 75Q-TubU reporter (AID 1593). The note with it: Yeast 75Q polyglutamine aggregation reporter.
A short description of assay [10]: restoration of touch response, mutant HTT neurons – whole organism, C. elegans mechanosensory neurons, N-terminal huntingtin (AID 1599). To be noted: C. elegans polyQ-huntingtin mechanosensory neurons, stronger effect = higher value.
Assay [11] in a line: blockers of cytochrome c efflux from mitochondria – biochemical, purified mitochondria (AID 1603).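 Also: mouse liver mitochondria challenged with calcium chloride; signal normalized to the plate average as 100%.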 To be noted: stronger effect = lower value.
A short description of assay [12]: polyglutamine aggregate formation blockers (AID 1604). To be noted: polyglutamine-induced protein aggregation inhibition assay; stronger effect = higher value; tested at 2.5 µM.
Assay [13] in a line: glutamate transport activators, MN-1 cells, MN-1 cell line (AID 1612).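 Also: tested at 1 µM final; 0% = mean of DMSO vehicle wells on each plate; positive means more glutamate uptake than control and negative means less.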 The note with it: MN-1 motor neuron cells, stronger effect = higher value.
A short description of assay [14]: 75Q-TubH aggregate inhibition, S. cerevisiae, yeast (AID 1616). To be noted: S. cerevisiae 75Q-TubH polyglutamine aggregation suppression; stronger effect = higher value.
A short description of assay [15]: GFP-Q80 aggregate reduction, neuronal-like cells, cell-based, NGF-treated PC12, GFPQ80 (AID 1614).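 Also: lower means fewer inclusions and 0 means no inclusions at all.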 The note with it: PC12 NGF-treated GFP-polyQ80 inclusion reduction.
The nature of assay [16]: compounds altering viability of human ES cells (AID 493140; call rule not given here;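 also: cells exposed to compounds for four days before counting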). The note with it: human embryonic stem cell survival screen; stronger effect = higher value.
Assay [17] in a line: compounds altering circadian rhythm period length – cell-based, LOPAC library, luminescence reporter (AID 2774; call rule not given here;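 also: values are relative to mean of DMSO wells on each plate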). To be noted: circadian reporter cells, at 7 µM, actives lie on both sides.
A short description of assay [18]: blockers of cellular phospholipid synthesis – cell-based, LOPAC library, screen 4, primary screen (AID 1347384; call rule not given here). The note with it: animal cells, phospholipid biosynthesis inhibition screen; at 10 µM.
Where [19] appears, read: measured here: epithelial PC-3E GFP cell survival.
Setting [20] is: measured here: mesenchymal TEM4-18 mCherry cell survival.
[21] abbreviates: stronger effect = lower value, cell number ratio, induced over uninduced.
The mark [22] stands for this setting: measured here: relative caspase fold change +Dox/-Dox.
The mark [23] stands for this setting: measured here: total cells with miR-34 induction, stronger effect = lower value.
[24] abbreviates: measured here: total cells without miR-34 induction.
Where [25] appears, read: MELAS cybrid survival, CellTiter-Glo 48 h, stronger effect = higher value.
The mark [26] stands for this setting: Rieske KO mouse fibroblast survival, CellTiter-Glo 72 h.

Several values for one entry are separate records, joined by “and”; a condition that tells them apart may be missing. Equal values may be shown once. For part of these data: Potency and affinity values are given separately. Activity calls are given as the source filed them.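 The calls were made as follows, unless noted: active = compounds whose cell count with miR-34 switched on is under 0.7 times the count with it off; inactive = the rest.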

Mitogen-activated protein kinase 7 (Homo sapiens), sequence (Q13164 whole entry, looked up, the tested form may be a part): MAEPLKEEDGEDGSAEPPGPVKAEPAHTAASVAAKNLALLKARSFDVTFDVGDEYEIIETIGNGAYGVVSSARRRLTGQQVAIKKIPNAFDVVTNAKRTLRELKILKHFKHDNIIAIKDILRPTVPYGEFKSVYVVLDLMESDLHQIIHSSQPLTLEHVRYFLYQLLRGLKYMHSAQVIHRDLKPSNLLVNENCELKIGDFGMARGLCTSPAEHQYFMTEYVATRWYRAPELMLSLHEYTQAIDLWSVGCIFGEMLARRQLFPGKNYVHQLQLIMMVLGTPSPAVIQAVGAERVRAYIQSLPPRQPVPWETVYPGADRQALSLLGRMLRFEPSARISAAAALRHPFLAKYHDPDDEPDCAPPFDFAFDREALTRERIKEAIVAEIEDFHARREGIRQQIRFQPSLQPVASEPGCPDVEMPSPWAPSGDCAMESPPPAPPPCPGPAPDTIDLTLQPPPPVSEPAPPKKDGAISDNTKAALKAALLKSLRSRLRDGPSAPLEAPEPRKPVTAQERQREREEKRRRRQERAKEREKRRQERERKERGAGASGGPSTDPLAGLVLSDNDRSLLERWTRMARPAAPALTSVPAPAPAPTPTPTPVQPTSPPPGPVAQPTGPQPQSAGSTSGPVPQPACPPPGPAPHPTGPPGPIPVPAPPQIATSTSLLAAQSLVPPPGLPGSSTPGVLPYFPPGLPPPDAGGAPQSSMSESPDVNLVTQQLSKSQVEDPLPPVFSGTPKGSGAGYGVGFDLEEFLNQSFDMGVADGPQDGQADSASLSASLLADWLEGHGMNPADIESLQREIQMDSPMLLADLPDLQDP
6-phosphogluconate dehydrogenase, decarboxylating (Homo sapiens), sequence (P52209 whole entry, looked up): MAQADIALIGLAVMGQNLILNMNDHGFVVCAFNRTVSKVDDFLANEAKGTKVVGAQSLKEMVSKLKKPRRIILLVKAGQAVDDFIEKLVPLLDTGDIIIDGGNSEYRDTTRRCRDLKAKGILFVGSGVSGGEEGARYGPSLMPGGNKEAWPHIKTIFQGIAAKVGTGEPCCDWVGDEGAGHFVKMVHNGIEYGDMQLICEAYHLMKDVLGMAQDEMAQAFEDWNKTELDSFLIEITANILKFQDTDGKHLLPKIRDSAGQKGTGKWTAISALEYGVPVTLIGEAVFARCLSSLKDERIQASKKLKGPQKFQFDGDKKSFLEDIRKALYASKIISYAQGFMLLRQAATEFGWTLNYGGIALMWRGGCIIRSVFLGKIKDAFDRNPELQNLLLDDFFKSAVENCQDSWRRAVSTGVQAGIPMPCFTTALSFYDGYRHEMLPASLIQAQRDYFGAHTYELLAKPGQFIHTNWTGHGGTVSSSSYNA

Regarding `COc1cc(-c2coc3cc(OCc4ccccc4)c(OC)c(O)c3c2=O)cc(O)c1OC`, the inhibition in [1] was 9.07% (inactive). Besides, the red/green cell ratio (normalised) in assay [2] was 0.97 (inactive). The normalised cell number in assay [2] (setting [19]) was 1.1; in assay [2] (setting [20]), 1.07.
For the molecule `O=c1cc(-c2ccccc2)oc2cc(O)c(O)c(O)c12`, the parasite load remaining in assay [3] is 140% (inactive). In [3], this molecule yielded a viability of 91.4%. In assay [1], the inhibition is 4.11% (inactive). Besides, the red/green cell ratio (normalised) in [2] was 0.84 (inactive). For the same molecule, the normalised cell number in assay [2] (setting [19]) is 1.08; in [2] (setting [20]), 0.91. For the same molecule, the fold change is 1.03 (inactive) and 0.801 (inactive) and 0.986 (inactive) in assay [4] (setting [21]); 1.01 and 1.16 and 0.831 in assay [4] (setting [22]). The cell count is 5800 and 6380 and 7810 in assay [4] (setting [23]); 5640 and 7960 and 7920 in [4] (setting [24]). Besides, the z-score was -0.448 (inactive) in assay [5] (setting [25]), -1.5 in [5] (setting [26]) and -0.805 (inactive) in assay [7]. The luciferase signal in assay [6] is 60 AU (inactive).
For `COc1ccc(-c2coc3cc(O)cc(O)c3c2=O)cc1`, the figures for the inhibition in [8] and in assay [1] were -2.46% and 17.9% (inactive), respectively. For the same molecule, the score in assay [9] turned out to be 1.27. The rescue above control in assay [10] is 4. For the same molecule, the cytochrome c release ratio in assay [11] came to 2.73. This molecule showed an inhibition of aggregation in [12] of 22.4%. Further, in [13], the glutamate uptake change is 10.2%. The same molecule showed an aggregation suppression score in assay [14] of 1.01. Moreover, the red/green cell ratio (normalised) in [2] is 0.99 (inactive). In addition, the normalised cell number in assay [2] (setting [19]) came out at 1.32; in assay [2] (setting [20]), 1.3. Besides, the fold change was 0.896 (inactive) in [4] (setting [21]) and 0.917 in [4] (setting [22]). For the same molecule, the values for the cell count in [4] (setting [23]) and in assay [4] (setting [24]) were 7900 and 8810, respectively. The values for the z-score in assay [5] (setting [25]) and in [5] (setting [26]) were -0.162 (inactive) and -1.4, respectively. For the same molecule, the luciferase signal in assay [6] is 16 AU (inactive).
For the molecule `c1coc(CNc2ncnc3nc[nH]c23)c1`, the results for the inhibition in assay [8] and in assay [1] were 6.38% and 6.86% (inactive), respectively. Further, the score in assay [9] came to 1.14. The rescue above control in assay [10] came to 19.9. Also, the cytochrome c release ratio in assay [11] came out at 1.1. The same molecule had an inhibition of aggregation in [12] of 68.2%. Besides, the glutamate uptake change in [13] was -3.65%. Moreover, the inclusion score in assay [15] was determined as 2. In assay [14], this molecule displayed an aggregation suppression score of 0.807. The survival in assay [16] was 3.5 (inactive). Further, the parasite load remaining in assay [3] was 122% (inactive) and 193% (inactive). Further, the viability in assay [3] was 98% and 74%. For the same molecule, the red/green cell ratio (normalised) in assay [2] was 1.01 (inactive). The normalised cell number is 1.05 in assay [2] (setting [19]) and 1.07 in assay [2] (setting [20]). Further, the fold change in [4] (setting [21]) was 1.04 (inactive) and 1.1 (inactive); in [4] (setting [22]), 0.935 and 0.585. In addition, the cell count is 8620 and 8070 in assay [4] (setting [23]); 8250 and 7310 in [4] (setting [24]). The z-score in [5] (setting [25]) is -0.185 (inactive) and -0.0285 (inactive); in assay [5] (setting [26]), -0.0997 and -0.188. In [6], the luciferase signal was 84 AU (inactive).
As to `NC(N)=NC(N)=Nc1ccccc1`, the inhibition in assay [8] was 53.4% and -16.9%; in assay [1], -4.29% (inactive). For the same molecule, the score in [9] is 1.25 and 0.9. Moreover, in [10], the rescue above control is -3.01 and 7.54. In [11], the cytochrome c release ratio was 0.86 and 1.03. Further, the inhibition of aggregation in assay [12] is 72.2% and 69.7%. The glutamate uptake change in assay [13] was -1.79% and -11.1%. The same molecule had an inclusion score in assay [15] of 2. Besides, in [14], the aggregation suppression score was 1.39 and 0.87. In addition, in assay [17], the period change was 0.065 h (inactive). In addition, the red/green cell ratio (normalised) in assay [2] is 0.97 (inactive). Also, the normalised cell number in assay [2] (setting [19]) worked out at 1.24; in assay [2] (setting [20]), 1.2. For the same molecule, the fold change in assay [4] (setting [21]) is 1 (inactive) and 0.938 (inactive); in assay [4] (setting [22]), 1.38 and 0.627. The cell count in assay [4] (setting [23]) was 9810 and 9310; in assay [4] (setting [24]), 9810 and 9920. Also, the molecule was called inactive in assay [18]. Further, the z-score in [7] is 0.085 (inactive) and -0.065 (inactive).
Turning to `Cc1cc(O)c2c(c1)C(=O)c1cc(O)cc(O)c1C2=O`, in assay [17], the period change was 0.05 h (inactive). For the same molecule, the inhibition in assay [1] was 2.17% (inactive). For the same molecule, in assay [2], the red/green cell ratio (normalised) is 1.05 (inactive). The normalised cell number turned out to be 1.08 in assay [2] (setting [19]) and 1.13 in assay [2] (setting [20]). For the same molecule, the fold change in assay [4] (setting [21]) is 1.01 (inactive) and 0.837 (inactive); in assay [4] (setting [22]), 1.12 and 1.08. The cell count in assay [4] (setting [23]) was 8200 and 6790; in assay [4] (setting [24]) it was 8110. Also, in [18], the outcome was inactive. Also, the z-score in [5] (setting [25]) was -0.41 (inactive); in assay [5] (setting [26]) it was 0.119; in [7] it was 0.08 (inactive).
